Reference: PubChem BioAssay AID652025 (National Center for Advancing Translational Sciences (NCATS), 2013)
Values joined by “and” are separate entries in the source; they are usually repeats but may differ in a detail not shown here. Equal entries are not always repeated. About 240 (0.067%) of roughly 360,000 compounds were called active. Rule as the data show it: active = activation above about 50%; inconclusive = mostly about 30% to 49%; inactive = weaker than that. This excerpt belongs to a sample that is enriched for actives.

Test: qHTS of IL-2 Activators; also: 0% is about no effect
Details: IL-2 activation reporter assay, cell-based qHTS; active compounds read high; in transgenic mouse T cells; stimulated with anti-CD3/CD4/CD28 beads
Source text: The adaptive immune response against any infectious agent begins with the activation of an antigen specific T cell. This relatively rare and inert ("naive") T cell undergoes a massive proliferative expansion and differentiation process to generate sufficient number of potent pathogen-specific effector T cells. The effector T cells fight the infection by making cytokines and helping other cells to become fully armed as well. If any naive T cell has antigen receptors (TCRs) that can be activated by self peptides, then a variety of regulatory mechanisms kick in to prevent this cell from performing to its full potential. These processes collectively constitute the phenomenon of immunological tolerance and their failure leads to autoimmunity. One arm of tolerance involves generation of biochemical negative feedback downstream of the TCR (tuning). This is especially relevant to self antigens present in the body over long periods of time (chronic), which form the bulk of our proteome. The negative feedback serves to tune the TCR signaling, such that the ambient antigenic stimulation is nullified intracellularly. Unfortunately, this critical machinery serves as a target for chronic viral, bacterial and parasitic infections (as well as tumors), which can evade a robust immune response, simply by allowing T cells to tune down their signaling to pathogen or malignancy derived antigens. As such, disrupting the tuning in such cases would allow the tolerant T cell to function again and deliver a robust effector response.
If a therapeutic can restore responsiveness to the tuned down T cell, even for a short time, they could combat the pathogen without any additional immunization. To that end, we have developed a sensitive HTS T cell based assay based on IL-2. This assay will be screened against the Molecular Libraries Small Molecule Repository (MLSMR) to find small molecules that could elicit this response.
NIH Chemical Genomics Center [NCGC]
NIH Molecular Libraries Probe Centers Network [MLPCN]
Assay Submitter (PI): Ron Schwartz, NIAID
4 microL (750 cells/well) of unstimulated transgenic mouse T cells (columns 1-3,5-48) are dispensed into Aurora LoBase, black clear-bottom 1536-well assay plates; column 4 receives an identical concentration of transgenic memory T cells as a non-tolerant control. Compounds are then transferred via Kalypsys pin tool equipped with 1536-pin array (10 nL slotted pins, V&P Scientific, San Diego, CA). Following addition of compound and a 60 minute incubation, 1 microL of bead stimulation solution ((0.04 micron Fluospheres (Life technologies, CA) coated with 10ug/ml each anti-CD3 and anti-CD4 (clones 2C11 and GK1.5, BD Biosciences, CA) and mixed with 1ug/ml anti-CD28 (clone PV-1, BD biosciences, CA)). columns 2-48) is added to stimulate the IL-2 response pathway; media is instead added to column 1 as an unstimulated control, while PMA/ionomycin (Sigma Aldrich, MO) is added to column 3 as a control for IL-2 tolerance bypass. The plates are then incubated at 37 degrees C for 18 hours. EGFP and DsRed signal are then detected using an Acumen eX3 Explorer fluorescent plate cytometer. All cells are dispensed in cell media containing EHAA (Quality Biologicals, MD), RPMI (Quality Biologicals, MD), Glutamine (Life Technologies, CA), Penicillin/Streptomycin (Quality Biologicals, MD), 2-ME (Sigma Aldrich, MO) and 10% FBS (Gemini Bioproducts, CA) .

| Compound | activation |
| --- | --- |
| CCOC(=O)c1cn[nH]c1NC(=S)Nc1ccccc1 | -3.84% (inactive) |
| O=C1/C(=C/c2cccs2)SC(=S)N1C1CCS(=O)(=O)C1 (stereo not drawn) | 2.78% (inactive) |
| COc1ccc(CCC(=O)N2CCN(S(=O)(=O)c3ccc(OC)cc3)CC2)cc1 | 0.152% (inactive) |
| C[n+]1ccc(/C=C/c2c[nH]c3ccccc23)cc1 | 91.4% (active) |
| CC(=O)CSc1nnc(CSc2ncccn2)n1C1CCCCC1 | 4.89% (inactive) |
| Cc1ccc(NC(=O)c2nc[nH]c2C(=O)N2CCCCC2)c(C(=O)c2ccccc2)c1 | -0.352% (inactive) |
| CCOC(=O)N1CCC(N2Cc3cccc(C(=O)Nc4ccc(S(=O)(=O)N(CC)CC)cc4)c3C2=O)CC1 | -2.11% (inactive) |
| COc1ccccc1N(C(=O)Cn1nnc2ccccc21)C(C(=O)NCc1ccco1)c1ccc(C)o1 (stereo not drawn) | -0.406% (inactive) |
| CC(=O)N1CC[n+]2c(-c3ccc([N+](=O)[O-])cc3)csc21 | -2.73% (inactive) |
| COc1ccc2nc(Nc3nc(-c4cc5ccccc5oc4=O)cs3)sc2c1 | 57.4% (active) |
| OCCCC1CCCCN1Cc1nc(Cc2ccccc2Cl)no1 (stereo not drawn) | 1.46% (inactive) |
| CCCCN(C(=O)/C=C/c1ccco1)c1c(N)n(CC(C)C)c(=O)[nH]c1=O | 5.81% (inactive) |
| COc1ccc(CNC(=O)CN2C(=O)NC3(CCCc4sccc43)C2=O)cc1 (stereo not drawn) | 1.66% (inactive) |
| CC1=C(C(=O)N2CCOCC2)CC(CC(=O)NCCN2CCOCC2)C(=O)N1CCC1=CCCCC1 (stereo not drawn) | 2.16% (inactive) |
| CC(=O)NC12CC3CC(C1)CC(C(=O)N1CCN(C(=O)c4ccco4)CC1)(C3)C2 | 2.63% (inactive) |
| CC(=O)Nc1ccc(CN2CCN(Cc3ccc(F)c(F)c3)C(CCO)C2)cc1 (stereo not drawn) | -0.804% (inactive) |
| C[C@]12C=CC(=O)C=C1CC[C@@H]1[C@@H]2C(=O)C[C@@]2(C)[C@H]1CC[C@]2(O)C(=O)CO | 0.342% (inactive) and -0.368% (inactive) |
| O=C(O)CN(Cc1ccco1)S(=O)(=O)c1ccccc1 | 0.214% (inactive) |
| NC(N)=NCCCc1cn(CC(=O)N2CCNCC2)nn1 | -0.704% (inactive) |
| CCNc1c(NS(=O)(=O)c2ccc(C3CCCCC3)cc2)c(=O)oc2ccccc12 | -0.121% (inactive) |

| Compound | activation |
| --- | --- |
| CCOCc1nnc(NC(=O)CCS(=O)(=O)Cc2ccccc2)s1 | 2.97% (inactive) |
| CC1(C)O[C@@H]2[C@H](O1)[C@@H](COS(=O)(=O)O)O[C@H]2n1cnc2c(=O)[nH]cnc21 | -0.104% (inactive) |
| NCCN1CCN2C(=O)CN(C(=O)c3ccccc3)CC12 (stereo not drawn) | 1.5% (inactive) |
| Cc1cc(-c2csc(N)n2)c(C)n1-c1ccccc1 | -0.438% (inactive) |
| CCOC(=O)N1CCN(C(c2ccnc3ccccc23)c2nnnn2-c2c(C)cccc2C)CC1 (stereo not drawn) | -1.14% (inactive) |
| CCO[C@H]1OC(C(=O)N2CCOCC2)=C[C@@H](c2ccc3c(c2)OCO3)[C@@H]1CCCO | -0.126% (inactive) |
| CC1=C(C(N)=O)C(c2ccc3c(c2)OCO3)n2nc(-c3cccc(C)c3)nc2N1 (stereo not drawn) | -0.667% (inactive) |
| COc1ccc(/C=C/CN2CCN(Cc3ccc(C)cc3)C(CCO)C2)cc1 (stereo not drawn) | 0.996% (inactive) |
| NC(=O)COC(=O)c1ccc2c(c1)C(=O)N(Cc1ccco1)C2=O | -0.0741% (inactive) |
| CN1CCN(C2Cc3ccc(Cl)cc3Sc3ccc(F)cc32)CC1 (stereo not drawn) | -2.1% (inactive) |
| COc1ccc(CCc2nnc(CCC(=O)NCc3cnn(-c4ccccc4C)c3)o2)cc1 | -0.0481% (inactive) |
| Cc1cc([N+](=O)[O-])nn1CCCC(=O)Nc1cccnc1Cl | -0.291% (inactive) |
| Cn1cnc(S(=O)(=O)Nc2ccc3c(c2)OCCO3)c1 | 0.511% (inactive) |
| CCOC(=O)C1CCCN(S(=O)(=O)c2ccc3c(c2)C(C)(C)C(=O)N3C)C1 (stereo not drawn) | -2.21% (inactive) |
| COc1cccc2oc(CCc3ccccc3)cc(=O)c12 | 2.76% (inactive) |
| CN(CCO)Cc1csc2ccc(Br)cc12 | -0.737% (inactive) |
| CCCCc1nc2cc(C(=O)NCCc3cnn(C)c3)ccc2o1 | -2.8% (inactive) |
| Cc1ccc(N(Cc2cc(=O)[nH]c3ccccc23)C(=O)CCl)cc1 | -4.77% (inactive) |
| Cc1ccc(-n2c(C)nnc2SCC(=O)NC2CC2)cc1 | -1.22% (inactive) |
| Cc1cc(C)cc(N(CC(=O)N2CC=C(c3ccccc3)CC2)S(=O)(=O)c2c(C)noc2C)c1 | -2% (inactive) |

| Compound | activation |
| --- | --- |
| CC(C)(C)NC(=O)C(c1ccc(Cl)cc1)N(CCO)C(=O)c1snc(C(N)=O)c1N (stereo not drawn) | 0.402% (inactive) |
| CC(C)(C)C(=O)NNC(=O)c1ccc(Oc2cc(Cl)cc(Cl)c2)o1 | 0.282% (inactive) |
| Cc1c(NC(=O)CSCc2ccccc2)cccc1C(=O)O | 3.04% (inactive) |
| CCOc1ccc(-n2c(SC(C)C(=O)OC)nc3c(c2=O)SCC3)cc1 (stereo not drawn) | -0.633% (inactive) |
| Cc1ccc(C)c(NS(=O)(=O)c2cc(Br)cnc2N)c1 | -0.259% (inactive) |
| COc1ccc(S(=O)(=O)Nc2cccc3c2O[C@H](CN(C)S(=O)(=O)c2ccc(OC)cc2)[C@@H](C)CN([C@H](C)CO)C3=O)cc1 | -0.577% (inactive) |
| O=C(C[n+]1ccc2c(c1)nnn2-c1ccccc1)c1ccc(Cl)cc1 | -1.14% (inactive) |
| COC(=O)C1=C(N)Oc2c(oc(CO)cc2=O)C1c1c(F)cccc1Cl (stereo not drawn) | 1.1% (inactive) |
| O=C1C[C@@H]2c3c(cccc3CN1Cc1ccccc1)C[C@@H](O)[C@H]2O | 0.126% (inactive) |
| COc1cc(C(F)(F)F)nc2c(Br)c(C(C)(C)C)nn12 | -2.42% (inactive) |
| CC(=O)CC[C@@H](C)O[C@@H]1OC(C)[C@H](O)CC1O (stereo partly drawn) | 0.121% (inactive) |
| CCCc1nc(SCC(=O)Nc2ccc(S(=O)(=O)N(C)C)cc2)c2ccccc2n1 | -0.583% (inactive) |
| CC(C)(C)OC(=O)Nc1ccc([C@@H](NC(=O)OC(C)(C)C)C(=O)OC(C)(C)C)cc1 | 1.22% (inactive) |
| CC(=O)NCCC(=O)Nc1nc(C)c(Cc2ccc3c(c2)OCO3)s1 | -2.95% (inactive) |
| COC(C[C@@H](O)C[C@H](O)[C@H](C)OCc1ccccc1)OC | 2.56% (inactive) |
| CCCc1cc(=O)[nH]c(SCc2cc(=O)oc3c(C)c(C)ccc23)n1 | -0.327% (inactive) |
| CC1(C(=O)NCc2ccc(F)c(F)c2)Cc2c(-c3ccc4c(c3)OCO4)ccnc2O1 (stereo not drawn) | 0.821% (inactive) |
| Cc1cc(Cl)ccc1OCc1nc(-c2ccncc2)no1 | -0.482% (inactive) |
